Values joined by “and” are separate entries in the source; they are usually repeats but may differ in a detail not shown here. Equal entries are not always repeated. Inconclusive results are not listed. Where a call stands in place of a potency, no number is given. The source holds several records for some structures; these can differ, active in one and inactive in another. Active and inactive are the calls of the source. Unless noted, calls come from the whole dose curve; as a rule, active = well fitted curve in the direction sought with a large enough effect in the repeat runs; inconclusive = weak or mixed curves; inactive = no such curve, though single readings can be large; an effect the other way counts as inactive or inconclusive.
Assays:
[1] = qHTS assay to identify small molecule agonists of the peroxisome proliferator-activated receptor delta (PPARd) signaling pathway - cell viability counter screen (AID 743211); note: nearly all actives have a fitted effect of over 55% in size; note: potency is the fitted concentration of half-maximal effect
Procedure, shortened: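 Multiplexed format: after the 2 h room-temperature LiveBLAzer B/G FRET step, CellTiter-Glo was added to the same wells. Luminescence after 30 min gave cell viability; compound exposure was 17 h at 37C.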

[2] = target: Peroxisome proliferator-activated receptor delta (Homo sapiens) (UniProt Q03181); assay: qHTS assay to identify small molecule agonists of the peroxisome proliferator-activated receptor delta (PPARd) signaling pathway (AID 743212; calls by dose curve;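 note: HEK293H cells with PPARd UAS beta-lactamase reporter GeneBLAzer system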)
Procedure, shortened: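 Beta-lactamase reporter read by fluorescence (LiveBLAzer B/G FRET, 2 h, room temperature). Test agents, in DMSO, incubated at 37 C with PPARd-bla HEK293H cells.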

[3] = qHTS assay to identify small molecule antagonists of the peroxisome proliferator-activated receptor delta (PPARd) signaling pathway - cell viability counter screen (AID 743213); note: nearly all actives have a fitted effect of over 50% in size; note: potency is the fitted concentration of half-maximal effect
Procedure, shortened: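 PPARd-bla HEK293H cells (3000/well) got compound plus 300 nM L165041 agonist for 17 h at 37 C. Viability in the same wells came from CellTiter-Glo luminescence after 30 min at room temperature.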

[4] = target: Peroxisome proliferator-activated receptor delta (Homo sapiens) (UniProt Q03181); assay: qHTS assay to identify small molecule antagonists of the peroxisome proliferator-activated receptor delta (PPARd) signaling pathway (AID 743215; active = well fitted inhibition curve with a large enough effect in the signal ratio in the repeat runs, not every such curve was filed as active; the % refers to the signal ratio;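 note: cells stimulated with agonist L165041 at 300 nM final during compound exposure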; note: potency is the fitted concentration of half-maximal effect)
Procedure, shortened: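 Agonist L165041 (300 nM final) added with compound to PPARd-bla HEK293H UAS-bla reporter cells; 17 h incubation at 37 C. Read-out: LiveBLAzer FRET substrate, 2 h at room temperature, fluorescence intensity.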

[5] = target: Bile acid receptor (Homo sapiens) (UniProt Q96RI1); assay: qHTS assay to identify small molecule antagonists of the farnesoid-X-receptor (FXR) signaling pathway (AID 743217; active = well fitted inhibition curve with a large enough effect in the signal ratio in the repeat runs, not every such curve was filed as active; the % refers to the signal ratio)
Procedure, shortened: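 Antagonist mode: chenodeoxycholic acid at 50 uM final stimulates a UAS-driven beta-lactamase reporter in HEK 293T FXR-bla cells during 16 h, 37C compound exposure. Read-out is FRET substrate fluorescence after 2 h at room temperature.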

[6] = qHTS assay to identify small molecule agonists of the farnesoid-X-receptor (FXR) signaling pathway - cell viability counter screen (AID 743218); note: nearly all actives have a fitted effect of over 45% in size; note: potency is the fitted concentration of half-maximal effect
Procedure, shortened: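 Viability counter screen in the same wells: CellTiter-Glo luminescence, 30 min room-temperature incubation, measured after the beta-lactamase read. Cells were GeneBLAzer FXR-UAS-bla HEK 293T, compound-treated 16 h at 37C.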

[7] = target: Bile acid receptor (Homo sapiens) (UniProt Q96RI1); assay: qHTS assay to identify small molecule agonists of the farnesoid-X-receptor (FXR) signaling pathway (AID 743220; active = well fitted activation curve with a large enough effect in the signal ratio in the repeat runs, not every such curve was filed as active; the % refers to the signal ratio)
Procedure, shortened: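 FXR-UAS-bla HEK 293T cells carrying a UAS-driven beta-lactamase reporter were plated for 5 h at 37C/5% CO2, then exposed to DMSO-dissolved Tox21 10K compounds for 16 h at 37C. A LiveBLAzer B/G FRET substrate was loaded for 2 h at room temperature before fluorescence reading.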

[8] = qHTS assay to identify small molecule antagonists of the farnesoid-X-receptor (FXR) signaling pathway - cell viability counter screen (AID 743221; active = well fitted cell-killing curve with a large enough effect in the repeat runs, not every such curve was filed as active; note: nearly all actives have a fitted effect of over 50% in size)
Procedure, shortened: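 CellTiter-Glo, 30 min RT, luminescence; same wells as the LiveBLAzer FRET read. Cells: FXR-UAS-bla HEK 293T. Treatment: compound with chenodeoxycholic acid 50 uM final, 16 h at 37 C.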

[9] = target: Vitamin D3 receptor (Homo sapiens) (UniProt P11473); assay: qHTS assay to identify small molecule agonists of the vitamin D receptor (VDR) signaling pathway (AID 743222; calls by dose curve)
Procedure, shortened: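 Agonist mode, beta-lactamase reporter: fluorescence from LiveBLAzer B/G FRET substrate (2 h, room temperature) read after 16 h compound treatment at 37 C of VDR-bla cells, which were pre-incubated 4 h after seeding.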

[10] = qHTS assay to identify small molecule agonists of the vitamin D receptor (VDR) signaling pathway - cell viability counter screen (AID 743224); note: nearly all actives have a fitted effect of over 50% in size; note: potency is the fitted concentration of half-maximal effect
Procedure, shortened: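 Counter screen run in the same wells as the VDR-bla reporter assay: CellTiter-Glo luminescence, 30 min at room temperature, after 16 h compound treatment at 37C of cells pre-plated for 4 h.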

[11] = qHTS assay to identify small molecule agonists of the NFkB signaling pathway (AID 1159509; active = well fitted curve in the direction sought with a large enough effect in the signal ratio in the repeat runs, not every such curve was filed as active; the % refers to the signal ratio; note: series mostly up to about 61 µM)
Procedure, shortened: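 Beta-lactamase reporter assay run in quantitative high-throughput format on an NF-kB-responsive ME-180 line, with 5 hr compound treatment and a FRET-based blue/green fluorescence readout.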

[12] = qHTS assay to identify small molecule agonists of the NFkB signaling pathway - cell viability counter screen (AID 1159515; calls by dose curve; note: nearly all actives have a fitted effect of over 55% in size; note: potency is the fitted concentration of half-maximal effect)
Procedure, shortened: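 Read by CellTiter-Glo luminescence (30 min, room temperature) in the wells also used for the beta-lactamase FRET read. ME-180 NFkB-bla cells at 2,000 per well were plated overnight, then exposed to compound for 5 hr at 37 C.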

[13] = qHTS assay to identify small molecule agonists of the endoplasmic reticulum stress response signaling pathway - cell viability counter screen (AID 1159517; calls by dose curve;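 note: HeLa cells carrying an ER stress response element beta-lactamase reporter; series mostly up to about 61 µM; nearly all actives have a fitted effect of over 50% in size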)
Procedure, shortened: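 Cytotoxicity of test compounds toward ESRE-bla HeLa cells was assessed after 5 hr exposure. The luminescent CellTiter-Glo signal was measured 30 min after reagent addition.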

[14] = target: Nuclear receptor ROR-gamma (Homo sapiens) (UniProt P51449); assay: qHTS assay to identify small molecule antagonists of the retinoid-related orphan receptor gamma (ROR-gamma) signaling pathway (AID 1159521; note: nearly all actives have a fitted effect of over 50% in size; note: potency is the fitted concentration of half-maximal effect)
Procedure, shortened: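 Readout: ONE-Glo luciferase luminescence, 30 min at room temperature. System: Tet-on RORγ CHO, RORE-LUC. Sequence: compound 2 h, doxycycline 1 uM final, 16 h at 37 C.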

[15] = qHTS assay to identify small molecule agonists of the AP-1 signaling pathway - cell viability counter screen (AID 1159525; calls by dose curve; note: nearly all actives have a fitted effect of over 55% in size)
Procedure, shortened: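 Each titration point was normalised to DMSO and tetra n-octyl ammonium bromide controls. The read was Cell Titer Glo luminescence after 30 min at RT, following 5 h compound exposure of ME-180 AP-1-bla cells at 37 °C.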

[16] = qHTS assay to identify small molecule agonists of the AP-1 signaling pathway (AID 1159526; calls by dose curve)
[17] = qHTS assay to identify small molecule antagonists of the vitamin D receptor (VDR) signaling pathway - cell viability counter screen (AID 743225); note: nearly all actives have a fitted effect of over 50% in size; note: potency is the fitted concentration of half-maximal effect
Procedure, shortened: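 Cytotoxicity toward the VDR-bla HEK 293T line was scored by ATP-based CellTiter-Glo luminescence, read in the wells already used for the beta-lactamase readout after 16 h compound treatment under 3 nM 1-alpha,25-dihydroxyvitamin D3 stimulation.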

[18] = qHTS assay to identify small molecule antagonists of the retinoid-related orphan receptor gamma (ROR-gamma) signaling pathway - cell viability counter screen (AID 1159520); note: nearly all actives have a fitted effect of over 50% in size; note: potency is the fitted concentration of half-maximal effect
Procedure, shortened: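 Tet-on ROR gamma CHO cells (1,000/well) were plated 4 hr, given compounds in DMSO for 2 hr at 37 C, then induced with 1 uM final doxycycline for 16 hr. Viability was read as ATP by CellTiter-Glo luminescence after 30 min.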

[19] = target: Vitamin D3 receptor (Homo sapiens) (UniProt P11473); assay: qHTS assay to identify small molecule antagonists of the vitamin D receptor (VDR) signaling pathway (AID 743223; active = well fitted inhibition curve with a large enough effect in the signal ratio in the repeat runs, not every such curve was filed as active; the % refers to the signal ratio)
Procedure, shortened: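 After VDR-bla cells are plated and left 4 h at 37C, DMSO-dissolved compounds and 3 nM (final) calcitriol agonist are added. Incubation continues 16 h at 37C; FRET beta-lactamase substrate then develops 2 h at room temperature.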

Chain of Peroxisome proliferator-activated receptor delta (Homo sapiens) (Q03181 whole entry, looked up): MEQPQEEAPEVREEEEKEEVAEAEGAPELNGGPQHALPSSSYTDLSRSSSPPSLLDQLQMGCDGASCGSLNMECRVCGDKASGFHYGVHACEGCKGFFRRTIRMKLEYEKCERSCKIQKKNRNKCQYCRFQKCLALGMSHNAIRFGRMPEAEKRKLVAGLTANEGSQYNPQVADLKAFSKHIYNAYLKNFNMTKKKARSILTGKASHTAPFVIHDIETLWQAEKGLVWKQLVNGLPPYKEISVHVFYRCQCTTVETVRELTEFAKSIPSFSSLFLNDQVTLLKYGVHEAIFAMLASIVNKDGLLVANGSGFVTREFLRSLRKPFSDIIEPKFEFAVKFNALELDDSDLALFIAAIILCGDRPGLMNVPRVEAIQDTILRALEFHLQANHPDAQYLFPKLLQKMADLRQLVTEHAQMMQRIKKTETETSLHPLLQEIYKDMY
Chain of Vitamin D3 receptor (Homo sapiens) (P11473 whole entry, looked up): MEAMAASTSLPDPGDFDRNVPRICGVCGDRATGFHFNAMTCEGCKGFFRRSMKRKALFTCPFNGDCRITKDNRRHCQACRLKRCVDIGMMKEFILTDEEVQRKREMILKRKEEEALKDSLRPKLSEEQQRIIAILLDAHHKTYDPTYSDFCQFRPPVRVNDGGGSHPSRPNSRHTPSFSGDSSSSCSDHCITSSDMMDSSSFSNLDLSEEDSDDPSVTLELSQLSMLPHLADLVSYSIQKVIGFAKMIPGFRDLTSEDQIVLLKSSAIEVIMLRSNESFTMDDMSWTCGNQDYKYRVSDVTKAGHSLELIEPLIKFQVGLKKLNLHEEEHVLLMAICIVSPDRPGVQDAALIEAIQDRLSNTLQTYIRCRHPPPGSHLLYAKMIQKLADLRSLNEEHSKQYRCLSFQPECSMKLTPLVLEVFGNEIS
Chain of Bile acid receptor (Homo sapiens) (Q96RI1 whole entry, looked up): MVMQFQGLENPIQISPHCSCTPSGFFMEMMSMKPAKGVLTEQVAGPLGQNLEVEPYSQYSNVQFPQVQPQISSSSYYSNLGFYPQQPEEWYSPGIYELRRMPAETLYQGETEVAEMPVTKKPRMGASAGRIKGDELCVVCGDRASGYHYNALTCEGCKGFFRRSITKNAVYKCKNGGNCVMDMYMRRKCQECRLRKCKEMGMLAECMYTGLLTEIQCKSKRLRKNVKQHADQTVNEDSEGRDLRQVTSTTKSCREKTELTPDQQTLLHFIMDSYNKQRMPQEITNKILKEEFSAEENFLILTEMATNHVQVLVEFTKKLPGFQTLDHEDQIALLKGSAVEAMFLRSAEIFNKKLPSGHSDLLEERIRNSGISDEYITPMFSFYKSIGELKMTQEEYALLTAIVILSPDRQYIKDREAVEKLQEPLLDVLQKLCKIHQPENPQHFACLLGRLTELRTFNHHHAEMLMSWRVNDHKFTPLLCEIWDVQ

| SMILES | Potency [1] | outcome [2] | Potency [3] | Potency [4] | Potency [5] | Potency [6] | outcome [7] | Potency [8] | outcome [9] | Potency [10] | outcome [11] | Potency [12] | Potency [13] | Potency [14] | Potency [15] | outcome [16] | Potency [17] | Potency [18] | outcome [19] |
| --- | --- | --- | --- | --- | --- | --- | --- | --- | --- | --- | --- | --- | --- | --- | --- | --- | --- | --- | --- |
| CCCCC/C=C/C=C/C=O | inactive | inactive | inactive | inactive | inactive | inactive | inactive | inactive | inactive | inactive and 49 µM (active) | inactive | inactive | inactive | inactive | inactive | inactive | – | – | – |
| O=C(OCc1ccccc1)c1ccccc1O | inactive | inactive | – | – | – | – | – | inactive | inactive | – | inactive | inactive | inactive | inactive | – | inactive | inactive | inactive | – |
| Nc1ccccc1N | inactive | inactive | inactive | inactive | – | – | – | inactive | inactive | inactive | inactive | inactive | inactive | inactive | inactive | inactive | inactive | – | – |
| CCCCOCCOCCO | inactive | – | inactive | – | – | – | – | inactive | inactive | inactive | inactive | inactive | inactive | inactive | – | inactive | inactive | inactive | – |
| CCCCCCCCCCCO | inactive and 43.6 µM (active) | – | inactive | inactive | – | – | inactive | inactive | inactive | inactive and 49 µM (active) | inactive | inactive and 49 µM (active) | inactive | inactive | – | inactive | inactive | – | inactive |
| O=C1OC2(c3cc(Br)c(O)c(Br)c3Oc3c2cc(Br)c(O)c3Br)c2c(Cl)c(Cl)c(Cl)c(Cl)c21 | inactive | – | inactive | inactive | – | inactive | – | inactive | – | – | inactive | inactive | inactive | – | inactive | inactive | inactive | inactive | – |
| Cc1cccc(N(C)C(=S)Oc2ccc3ccccc3c2)c1 | – | – | inactive | – | inactive | inactive | inactive | inactive | inactive | inactive | inactive | inactive | inactive | inactive | – | inactive | 15.5 µM (active) and inactive | – | – |
| c1ccc2cc(Nc3ccc(Nc4ccc5ccccc5c4)cc3)ccc2c1 | inactive | – | inactive | inactive | inactive | – | – | inactive | inactive | inactive | inactive | inactive | inactive | inactive | – | inactive | inactive | inactive | inactive |
| O=C(Nc1ccc(Cl)cc1)Nc1ccc(Cl)c(Cl)c1 | – | inactive | 19.4 µM (active) | 19.4 µM (active) | – | inactive and 2.66 µM (active) | inactive | – | – | 19.4 µM (active) and 11 µM (active) | inactive | inactive | inactive | 17.2 µM (active) | inactive | – | inactive | 17.1 µM (active) | – |
| c1ccc(Nc2ccccc2)cc1 | inactive | inactive | inactive | inactive | – | inactive | – | inactive | inactive | – | inactive | inactive | inactive | 13.7 µM (active) and inactive | – | – | inactive | – | – |
| O=C=Nc1ccc(Cc2ccc(N=C=O)cc2)cc1 | inactive | inactive | inactive | inactive | inactive | inactive | inactive | inactive | inactive | – | inactive | inactive | inactive | inactive | inactive | inactive | inactive | – | inactive |
| C#C[C@]1(O)CC[C@H]2[C@@H]3CCC4=Cc5oncc5C[C@]4(C)[C@H]3CC[C@@]21C | – | – | inactive | – | – | – | – | – | – | 54.9 µM (active) and inactive | inactive | – | inactive | 17.2 µM (active) and 16.8 µM (active) | – | inactive | inactive | inactive | – |

— PubChem BioAssay (Tox21)
